# Measured values reported in PubChem BioAssay (NCI).
# Values joined by “and” are separate entries in the source; they are usually repeats but may differ in a detail not shown here. Equal values may be shown once. The panel holds about 79,000 compounds, 15% with a hit somewhere; the sample as a whole holds those more often. Some structures have more than one record in an assay (separate samples or runs), and their calls can disagree. Active and inactive are the calls of the source. Rule as the data show it: active = growth inhibition above about 70%; inactive = the rest.
# Experiments:
# [1] = NCI Yeast Anticancer Drug Screen. Data for the rad50 strain (AID 155);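 also: 0% = growth of vehicle-only cultures of the same strain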; conditions: S. cerevisiae rad50 strain growth inhibition, stronger effect = higher value
# In short: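 Readout: growth inhibition relative to vehicle-treated cultures. Compound exposure was carried out in a genetically defined yeast strain deficient in DNA damage repair.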
# [2] = NCI Yeast Anticancer Drug Screen. Data for the sgs1 mgt1 strain (AID 161);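 also: 0% = growth of cultures given vehicle only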; conditions: S. cerevisiae sgs1 mgt1 strain, stronger effect = higher value
# In short: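 Yeast cells carrying a defined DNA-repair defect were exposed to test compounds. Growth inhibition was measured relative to vehicle-treated controls.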
# [3] = NCI Yeast Anticancer Drug Screen. Data for the cln2 rad14 strain (AID 165);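 also: 0% = growth equal to vehicle treated cultures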; conditions: S. cerevisiae cln2 rad14 strain, stronger effect = higher value
# In short: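 Readout is yeast growth inhibition versus vehicle-treated controls, using a strain with cln2 and rad14 alterations exposed to compound.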
# [4] = NCI Yeast Anticancer Drug Screen. Data for the bub3 strain (AID 167); conditions: S. cerevisiae bub3 mutant strain, stronger effect = higher value
# In short: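 Readout: yeast growth inhibition, expressed relative to vehicle-only wells. The test organism is a mutant strain from a panel with lesions in DNA repair or checkpoint genes.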
# [5] = NCI Yeast Anticancer Drug Screen. Data for the mlh1 rad18 strain (AID 175); conditions: S. cerevisiae mlh1 rad18 strain growth inhibition, stronger effect = higher value
# In short: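 Genetically defined yeast (DNA repair-deficient) exposed to compounds; growth inhibition determined relative to vehicle.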
# [6] = NCI Yeast Anticancer Drug Screen. Data for the mec2-1 strain (AID 157); conditions: S. cerevisiae mec2-1 strain, stronger effect = higher value
# In short: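 Mutant yeast (mec2-1) grown with compound; growth inhibition relative to vehicle control reported.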
# [7] = at 5.0 µM (retest, dose inferred, filed as 0.5)
# [8] = at 50.0 µM (retest, dose inferred, filed as 5.0)
structure (smiles),measurement,setting,value
C=CC(=O)OCCOCc1ccccc1,growth inhibition,[1]; [7],4% (inactive)
same,growth inhibition,[1]; [8],29% (inactive)
same,growth inhibition,[2]; [7],-1% (inactive)
same,growth inhibition,[2]; [8],27% (inactive)
same,growth inhibition,[3]; [7],-2% (inactive)
same,growth inhibition,[3]; [8],-12% (inactive)
same,growth inhibition,[4]; [7],1% (inactive)
same,growth inhibition,[4]; [8],12% (inactive)
same,growth inhibition,[5]; [7],-32% (inactive)
same,growth inhibition,[5]; [8],18% (inactive)
Cn1cc(NC(=O)c2cc(NC(=O)c3cc(NC=O)cn3C)cn2C)cc1C(=O)NCCC(=N)N,growth inhibition,[1]; at 50.0 µM,5.1% (inactive) and 89.8% (active)
same,growth inhibition,[6]; at 50.0 µM,6.75% (inactive) and 91.5% (active)
same,growth inhibition,[2]; at 50.0 µM,-2.2% (inactive) and 91.7% (active)
same,growth inhibition,[3]; at 50.0 µM,22.9% (inactive) and 88.5% (active)
same,growth inhibition,[4]; at 50.0 µM,-1.75% (inactive) and 91.3% (active)
same,growth inhibition,[5]; at 50.0 µM,12.9% (inactive) and 90% (active)
CNc1ncnc2nc(C)[nH]c12,growth inhibition,[1]; [7],0% (inactive)
same,growth inhibition,[1]; [8],20% (inactive)
same,growth inhibition,[6]; [7],-3% (inactive)
same,growth inhibition,[6]; [8],3% (inactive)
same,growth inhibition,[2]; [7],0% (inactive)
same,growth inhibition,[2]; [8],16% (inactive)
same,growth inhibition,[3]; [7],2% (inactive)
same,growth inhibition,[3]; [8],-4% (inactive)
same,growth inhibition,[4]; [7],1% (inactive)
same,growth inhibition,[4]; [8],2% (inactive)
same,growth inhibition,[5]; [7],-13% (inactive)
same,growth inhibition,[5]; [8],16% (inactive)
CC(=O)c1ccc2c(c1)sc1cc(C(C)=O)ccc12,growth inhibition,[1]; [7],30% (inactive)
same,growth inhibition,[1]; [8],98% (active)
same,growth inhibition,[6]; [7],15% (inactive)
same,growth inhibition,[6]; [8],98% (active)
same,growth inhibition,[2]; [7],8% (inactive)
same,growth inhibition,[2]; [8],99% (active)
same,growth inhibition,[3]; [7],9% (inactive)
same,growth inhibition,[3]; [8],97% (active)
same,growth inhibition,[5]; [7],23% (inactive)
same,growth inhibition,[5]; [8],98% (active)
CCCC(=O)c1ccc([N+](=O)[O-])o1,growth inhibition,[1]; [7],13% (inactive)
same,growth inhibition,[1]; [8],98% (active)
same,growth inhibition,[6]; [7],7% (inactive)
same,growth inhibition,[6]; [8],99% (active)
same,growth inhibition,[3]; [7],4% (inactive)
same,growth inhibition,[3]; [8],98% (active)
same,growth inhibition,[4]; [7],16% (inactive)
same,growth inhibition,[4]; [8],100% (active)
same,growth inhibition,[5]; [7],1% (inactive)
same,growth inhibition,[5]; [8],98% (active)
CCCCC(=O)c1ccc([N+](=O)[O-])o1,growth inhibition,[1]; [7],39% (inactive)
same,growth inhibition,[1]; [8],98% (active)
same,growth inhibition,[6]; [7],19% (inactive)
same,growth inhibition,[6]; [8],99% (active)
same,growth inhibition,[3]; [7],18% (inactive)
same,growth inhibition,[3]; [8],99% (active)
same,growth inhibition,[4]; [7],45% (inactive)
same,growth inhibition,[4]; [8],100% (active)
same,growth inhibition,[5]; [7],36% (inactive)
same,growth inhibition,[5]; [8],99% (active)
O=C1C=CC(=O)C2=C1CC=CC2,growth inhibition,[1]; [7],-12% (inactive)
same,growth inhibition,[1]; [8],99% (active)
same,growth inhibition,[6]; [7],-2% (inactive)
same,growth inhibition,[6]; [8],99% (active)
same,growth inhibition,[2]; [7],29% (inactive)
same,growth inhibition,[2]; [8],100% (active)
same,growth inhibition,[3]; [7],-6% (inactive)
same,growth inhibition,[3]; [8],75% (active)
same,growth inhibition,[4]; [7],26% (inactive)
same,growth inhibition,[4]; [8],100% (active)
same,growth inhibition,[5]; [7],48% (inactive)
same,growth inhibition,[5]; [8],97% (active)
O=[N+]([O-])c1ccc2nc3ccccc3[n+]([O-])c2c1,growth inhibition,[1]; [7],25% (inactive)
same,growth inhibition,[1]; [8],99% (active)
same,growth inhibition,[6]; [7],19% (inactive)
same,growth inhibition,[6]; [8],99% (active)
same,growth inhibition,[2]; [7],33% (inactive)
same,growth inhibition,[2]; [8],100% (active)
same,growth inhibition,[3]; [7],-1% (inactive)
same,growth inhibition,[3]; [8],99% (active)
same,growth inhibition,[4]; [7],50% (inactive)
same,growth inhibition,[4]; [8],100% (active)
same,growth inhibition,[5]; [7],38% (inactive)
same,growth inhibition,[5]; [8],99% (active)
O=C1OC(=O)C2C3CCCCC3=C3CCCCC3C12 (centres undefined),growth inhibition,[1]; at 50.0 µM,2.7% (inactive) and 11.1% (inactive)
same,growth inhibition,[6]; at 50.0 µM,41.5% (inactive) and -8.4% (inactive)
same,growth inhibition,[2]; at 50.0 µM,-3.25% (inactive) and 4.25% (inactive)
same,growth inhibition,[3]; at 50.0 µM,8.6% (inactive) and -9.1% (inactive)
same,growth inhibition,[4]; at 50.0 µM,22.2% (inactive) and 3.9% (inactive)
same,growth inhibition,[5]; at 50.0 µM,-5.3% (inactive) and 13.6% (inactive)
[Cl][Pr]([Cl])[Cl],growth inhibition,[1]; at 50.0 µM,21.9% (inactive) and 19.1% (inactive)
same,growth inhibition,[6]; at 50.0 µM,-7.65% (inactive) and 5.55% (inactive)
same,growth inhibition,[2]; at 50.0 µM,-3.4% (inactive) and 33.6% (inactive)
same,growth inhibition,[3]; at 50.0 µM,1.6% (inactive) and 19.1% (inactive)
same,growth inhibition,[4]; at 50.0 µM,7.65% (inactive) and 22.9% (inactive)
same,growth inhibition,[5]; at 50.0 µM,1.4% (inactive) and 42.2% (inactive)
CCCOC(=O)c1ccc(OCC)cc1,growth inhibition,[1]; at 50.0 µM,22.4% (inactive) and -20.6% (inactive)
same,growth inhibition,[6]; at 50.0 µM,8.2% (inactive) and -9.8% (inactive)
same,growth inhibition,[2]; at 50.0 µM,12.6% (inactive) and 3.1% (inactive)
same,growth inhibition,[3]; at 50.0 µM,-8% (inactive) and -42.6% (inactive)
same,growth inhibition,[4]; at 50.0 µM,-11.2% (inactive) and -16.6% (inactive)
same,growth inhibition,[5]; at 50.0 µM,15.2% (inactive) and -23.6% (inactive)
O=Nc1ccc(NO)cc1,growth inhibition,[1]; at 50.0 µM,29.9% (inactive) and 34% (inactive)
same,growth inhibition,[6]; at 50.0 µM,32.7% (inactive) and 7.45% (inactive)
same,growth inhibition,[2]; at 50.0 µM,33.5% (inactive) and 20.3% (inactive)
same,growth inhibition,[3]; at 50.0 µM,-25.2% (inactive) and 22.3% (inactive)
same,growth inhibition,[4]; at 50.0 µM,3.2% (inactive) and 47.5% (inactive)
same,growth inhibition,[5]; at 50.0 µM,3.35% (inactive) and 31.6% (inactive)
COc1cc(N)ccc1NC(C)=O,growth inhibition,[1]; at 50.0 µM,-5.25% (inactive) and 0.6% (inactive)
same,growth inhibition,[6]; at 50.0 µM,-13.6% (inactive) and -12.7% (inactive)
same,growth inhibition,[2]; at 50.0 µM,4.45% (inactive) and -35.6% (inactive)
same,growth inhibition,[3]; at 50.0 µM,18.4% (inactive) and -41% (inactive)
same,growth inhibition,[4]; at 50.0 µM,-0.9% (inactive) and -2.55% (inactive)
same,growth inhibition,[5]; at 50.0 µM,18.8% (inactive) and -21.4% (inactive)
O=[N+]([O-])c1ccc(N=Cc2ccc(Cl)cc2)cc1,growth inhibition,[1]; at 50.0 µM,-0.2% (inactive) and 4.6% (inactive)
same,growth inhibition,[6]; at 50.0 µM,-6.05% (inactive) and 4.9% (inactive)
same,growth inhibition,[2]; at 50.0 µM,-23.2% (inactive) and -2.25% (inactive)
same,growth inhibition,[3]; at 50.0 µM,-0.2% (inactive) and -40.4% (inactive)
same,growth inhibition,[4]; at 50.0 µM,5.85% (inactive) and 7.9% (inactive)
same,growth inhibition,[5]; at 50.0 µM,-4.15% (inactive) and -3.05% (inactive)
O=C(O)C(Cc1ccc(O)cc1)NS(=O)(=O)Cc1ccccc1 (centres undefined),growth inhibition,[1]; at 50.0 µM,-12.8% (inactive) and 7.15% (inactive)
same,growth inhibition,[6]; at 50.0 µM,-5.85% (inactive) and 17.5% (inactive)
same,growth inhibition,[2]; at 50.0 µM,-3.1% (inactive) and 14.7% (inactive)
same,growth inhibition,[3]; at 50.0 µM,0.4% (inactive) and -22.2% (inactive)
same,growth inhibition,[4]; at 50.0 µM,-55.3% (inactive) and 19.9% (inactive)
same,growth inhibition,[5]; at 50.0 µM,-19.1% (inactive) and 3.8% (inactive)
O=P(O)(O)Oc1ccccc1,growth inhibition,[1]; at 50.0 µM,-10.4% (inactive) and -8.3% (inactive)
same,growth inhibition,[6]; at 50.0 µM,-6.25% (inactive) and 6.05% (inactive)
same,growth inhibition,[2]; at 50.0 µM,-16.7% (inactive) and 6.55% (inactive)
same,growth inhibition,[3]; at 50.0 µM,-9.8% (inactive) and -9.95% (inactive)
same,growth inhibition,[4]; at 50.0 µM,-0.05% (inactive) and -3.3% (inactive)
same,growth inhibition,[5]; at 50.0 µM,-12.1% (inactive) and 9.2% (inactive)
COc1ccc(COC(=O)NCC(=O)NC(C)C(=O)NC(Cc2ccccc2)C(=O)OCc2ccccc2)cc1 (centres undefined),growth inhibition,[1]; at 50.0 µM,-6.5% (inactive) and 3.15% (inactive)
same,growth inhibition,[6]; at 50.0 µM,-10.4% (inactive) and -13.6% (inactive)
same,growth inhibition,[2]; at 50.0 µM,-14.9% (inactive) and -1.9% (inactive)
same,growth inhibition,[3]; at 50.0 µM,-21.1% (inactive) and -17.6% (inactive)
same,growth inhibition,[4]; at 50.0 µM,-0.7% (inactive) and 1.65% (inactive)
same,growth inhibition,[5]; at 50.0 µM,4.25% (inactive) and 6.25% (inactive)
O=C(O)CC(NC(=O)OCc1ccccc1)C(=O)O (centres undefined),growth inhibition,[1]; at 50.0 µM,-30.5% (inactive) and -21.3% (inactive)
same,growth inhibition,[6]; at 50.0 µM,-16.4% (inactive) and 9.65% (inactive)
same,growth inhibition,[2]; at 50.0 µM,-6.2% (inactive) and 0.8% (inactive)
same,growth inhibition,[3]; at 50.0 µM,16.5% (inactive) and -33.6% (inactive)
same,growth inhibition,[4]; at 50.0 µM,1.55% (inactive) and 4.65% (inactive)
same,growth inhibition,[5]; at 50.0 µM,-8.75% (inactive) and -16.1% (inactive)
CC(C(=O)O)C(=O)O.[NH-]C1CCCCC1[NH-].[Pt+2],growth inhibition,[1]; at 50.0 µM,8.5% (inactive) and 16.2% (inactive)
same,growth inhibition,[6]; at 50.0 µM,6.7% (inactive) and 5.2% (inactive)
same,growth inhibition,[2]; at 50.0 µM,-11.1% (inactive) and -3.45% (inactive)
same,growth inhibition,[3]; at 50.0 µM,11.2% (inactive) and -0.05% (inactive)
same,growth inhibition,[4]; at 50.0 µM,20.4% (inactive) and 21.3% (inactive)
same,growth inhibition,[5]; at 50.0 µM,32.3% (inactive) and 34.4% (inactive)
CC(CCC(=O)O)(c1ccc(O)cc1)c1ccc(O)cc1,growth inhibition,[1]; at 50.0 µM,10.4% (inactive) and -8.8% (inactive)
same,growth inhibition,[6]; at 50.0 µM,-0.85% (inactive) and -15.6% (inactive)
same,growth inhibition,[2]; at 50.0 µM,-12.8% (inactive) and -51.6% (inactive)
same,growth inhibition,[3]; at 50.0 µM,-44.4% (inactive) and -33.4% (inactive)
same,growth inhibition,[4]; at 50.0 µM,-2.7% (inactive) and -17.2% (inactive)
same,growth inhibition,[5]; at 50.0 µM,22.8% (inactive) and -15.6% (inactive)
